Data: PubChem BioAssay (EPA / NIEHS)
Activity calls are given as the source filed them. Rule for the calls: active = hit-call score of the fitted dose curve at least 0.9, where 1 is the maximum; inactive = score below 0.9.

Test: CCTE_Padilla_ZF_Score.Living: CCTE's 144 Hour Post-fertilization zebrafish Assay Score for Viability, Padilla Lab (AID 2284410);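 note: larval death at 6 dpf judged by absent heartbeat or coagulation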
Description: CCTE_Padilla_ZF_Phenotype_Score is a whole embryo, multiplexed assay using zebrafish ova exposed for 144 hours post fertilization on a 96-well plate.CCTE_Padilla_ZF_Score.Living is one of one assay component(s) measured or calculated from the CCTE_Padilla_ZF_Phenotype_Score assay. It is designed to make measurements of zebrafish development as detected with brightfield microscopy of developing zebrafish embryos.Data from the assay component CCTE_Padilla_ZF_Score.Living was analyzed into 1 assay endpoints. This assay endpoint, CCTE_Padilla_ZF_Score.Living, was analyzed in the positive analysis fitting direction relative to DMSO as the negative control and baseline of activity. Using a type of viability reporter, gain-of-signal activity can be used to understand changes in developmentals as they relate to the whole embryo. To generalize the intended target to other relatable targets, this assay endpoint is annotated to the zebrafish development intended target family, where the subfamily is embryonic mortality.
Zebrafish husbandry: Wild type adult zebrafish (Danio rerio; undefined outbred stock obtained from Aquatic Research Organisms, Hampton, NH, 03842) were housed in an AAALAC-approved animal facility at 28C with a 14:10 h light: dark cycle (lights on at 08:30 h). Adult fish (2-3 females per male; density = 15-20 adults per tank) were kept in one of several 9-liter (L) flow-through colony tanks (Aquaneering Inc., San Diego, CA). All adults in a colony tank were placed in a 2 L (static) breeding tank (Aquatic Habitats, Apopka, FL) one hour prior to light onset. Typically, adults from two to three colony tanks were mated on the same day. Two hours after light onset the adults were returned to the colony tank. All embryos were gathered from each breeder tank, pooled, and placed in a 28C water bath for 2 h, followed by two washes with 0.06% bleach (v/v) in 10% Hanks' Balanced Salt Solution (13.7 mM NaCl 0.54 mM KCl, 25 uM Na2HPO4, 130 uM CaCl2 100 um MgSO4 and 420 um NaHCO3,), hereafter referred to as Hanks' solution, for 5 min in order to remove any residual bacteria or fungi. Immediately following washing, the embryos were examined, and healthy embryos were separated from dead or unfertilized eggs and moved into fresh Hanks'. Chemical exposures: Zebrafish embryos were exposed in 96-well plates. Between 6- and 8-hours post fertilization (hpf), healthy embryos (with chorions) were transferred, one embryo per well, into 96 well (0.5 mL) microtiter plates (Cell Culture-Treated, Flat-Bottom Microplate 96 well [Corning Costar, Kennebunk, ME; Cat 09-761-145]) filled with 200 uL of Hanks' solution. A random number generator was used to assign the order in which the rows of embryos were plated in 96 well plates each week. After plating, the embryos were dosed with 0.8 uL of the chemical dosing solution then immediately sealed with AlumaSeal II (Excel Scientific Inc, Victorville, CA) to prevent volatilization of the chemicals, and then placed in a leakproof secondary container. These containers were placed in an incubator maintained on a 14:10 h light: dark cycle at 26C for rearing. On 5 dpf, live larvae were gently moved out of the plate with test chemicals and into a new 96 well mesh plate (Millipore Corp., Bedford, MA) with just the Hanks' solution. Once within the mesh well plate, the animals were rinsed with 400 uL of fresh Hanks' three times, and then the plates were covered with a non-adhesive material (Microseal A, BioRad, Hercules, CA), plate lid added, and then plate sides wrapped in Parafilm (PM992, Bermis Company, Neenah, WI), and returned to the incubator. […]

Row | Structure (SMILES) | outcome | AC50
1 | C=CC(=O)OCC(F)(F)C(F)(F)C(F)(F)C(F)(F)C(F)(F)C(F)(F)C(F)(F)F | inactive | –
2 | OCC(F)(F)C(F)(F)C(F)(F)C(F)(F)C(F)(F)C(F)F | inactive | –
3 | FC(F)(F)C(F)(F)CNCC(F)(F)C(F)(F)F | inactive | –
4 | O=C(O)C(F)(F)C(F)(F)OC(F)(F)F | inactive | –
5 | OCC(F)(F)C(F)(F)C(F)(F)C(F)(F)C(F)(F)C(F)(F)F | – | 88 µM (active)
6 | C=C(C)C(=O)OCC(F)(F)C(F)(F)C(F)(F)F | inactive | –
7 | FC(F)(I)C(F)(F)C(F)(F)C(F)(F)I | inactive | –
8 | O=S(=O)(OCCOC(F)(F)F)C(F)(F)F | inactive | –
9 | C=C(C)C(=O)OCC(F)(F)C(F)(F)C(F)(F)C(F)(F)C(F)(F)C(F)(F)C(F)(F)F | inactive | –
10 | C=CC(F)(F)C(F)(F)C(F)(F)C(F)(F)C(F)(F)C(F)(F)C(F)(F)C(F)(F)F | inactive | –
11 | O=C(O)C(F)(F)C(F)(F)C(F)(F)C(F)(F)C(F)(F)C(F)(F)C(F)(F)C(F)(F)C(F)(F)C(F)(F)C(F)(F)C(F)(F)F | inactive | –
12 | O=C(O)C(F)(F)C(F)(F)C(F)(F)C(F)(F)C(F)(F)C(F)(F)C(F)(F)C(F)(F)C(F)(F)C(F)F | – | 17.5 µM (active)
13 | O=C(O)C(F)(F)C(F)(F)C(F)(F)F | inactive | –
14 | CC(C)(C)C(=O)CC(=O)C(F)(F)C(F)(F)C(F)(F)F | – | 32.8 µM (active)
15 | O=C(O)C(F)(F)C(F)(F)C(F)F | inactive | –
16 | C=CC(=O)OCC(F)(F)C(F)(F)C(F)(F)C(F)(F)COC(=O)C=C | – | 9.44 µM (active)
17 | FC(F)(F)C(F)(F)C(F)(F)C(F)(F)C(F)(F)C(F)(F)C(F)(F)C(F)(F)CCS | inactive | –
18 | NC(=O)C(F)(F)C(F)(F)C(F)(F)C(F)(F)F | inactive | –
19 | N=C(N)C(F)(F)C(F)(F)C(F)(F)C(F)(F)C(F)(F)C(F)(F)C(F)(F)F | – | 22.2 µM (active)
20 | FC(F)(F)C(F)(F)C(F)(F)C(F)(F)C(F)(F)C(F)(F)C(F)(F)C(F)(F)F | inactive | –

Row | Structure (SMILES) | outcome | AC50
21 | O=C(O)C(F)(F)C(F)(F)F | inactive | –
22 | C=C(C)C(=O)OCCC(F)(F)C(F)(F)C(F)(F)C(F)(F)C(F)(C(F)(F)F)C(F)(F)F | inactive | –
23 | O=C(O)C(F)(OC(F)(F)C(F)(OC(F)(F)C(F)(OC(F)(F)C(F)(F)C(F)(F)F)C(F)(F)F)C(F)(F)F)C(F)(F)F (stereo not given) | inactive | –
24 | CCCCCCCCC(F)(F)C(F)(F)C(F)(F)C(F)(F)C(F)(F)C(F)(F)F | inactive | –
25 | O=S(=O)(OCC(F)F)C(F)(F)F | inactive | –
26 | FC(F)(F)C(F)(F)C(F)(F)C(F)(F)CCI | inactive | –
27 | O=C(O)C(F)(F)C(F)(F)C(F)(F)C(F)(F)C(F)(F)C(F)(F)C(F)(F)C(F)(F)Cl | – | 35.5 µM (active)
28 | FC(F)(F)C(F)(F)C(F)(F)N(C(F)(F)C(F)(F)C(F)(F)F)C(F)(F)C(F)(F)C(F)(F)F | inactive | –
29 | FC(F)(F)C(F)(F)C(F)(F)C(F)(F)C(F)(F)C(F)(F)C(F)(F)I | inactive | –
30 | FC(F)(F)C(F)(F)C(F)(F)C(F)(F)C(F)(F)C(F)(F)CCS | inactive | –
31 | O=P(O)(O)OCCC(F)(F)C(F)(F)C(F)(F)C(F)(F)C(F)(F)C(F)(F)F | inactive | –
32 | O=C(O)C(F)(F)C(F)(F)C(F)(F)C(F)(F)C(F)(F)C(F)(F)C(F)(F)C(F)(F)C(F)(F)C(F)(F)C(F)(F)C(F)(F)C(F)(F)F | inactive | –
33 | FC(F)(F)C(F)(F)C(F)(F)C(F)(F)C(F)(F)CCI | inactive | –
34 | CCO[Si](CCC(F)(F)C(F)(F)C(F)(F)C(F)(F)C(F)(F)C(F)(F)F)(OCC)OCC | inactive | –
35 | FC(F)(F)C(F)(F)C(F)(F)CI | inactive | –
36 | O=C(O)C(F)(OC(F)(F)C(F)(OC(F)(F)C(F)(F)C(F)(F)F)C(F)(F)F)C(F)(F)F (stereo not given) | inactive | –
37 | O=C(CC(=O)C(F)(F)C(F)(F)F)C(F)(F)F | inactive | –
38 | O=C(O)C=C(C(F)(F)F)C(F)(F)F | inactive | –
39 | FC(F)(F)C(F)(F)C(F)(F)C(F)(F)C(F)(F)C(F)(F)C(F)(F)Br | inactive | –
40 | O=C(Cl)C(F)(F)C(F)(F)C(F)(F)C(F)(F)C(F)(F)C(F)(F)C(F)(F)C(F)(F)F | inactive | –
